According to PubChem BioAssay:
Activity calls are given as the source filed them.

Columns and labels:
[1] = tested on: PRMT1 (protein arginine N-methyltransferase 1); experiment: small molecules binding arginine methyltransferase PRMT1 – biochemical, small-molecule microarray, 635 nm fluorescence, primary screen (AID 1088); conditions: higher = more signal;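 note: binding of Prmt1 protein to compounds spotted on small-molecule microarray slides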
[2] = growth effects on S. cerevisiae YJM789 – YJM789 clinical isolate, OD600, 24 h, basal, primary screen (AID 1089); conditions: higher = more signal, called active from +8 up or from −8 down;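 note: growth of clinical yeast isolate S. cerevisiae YJM 789 seeded 1000 cells per well; test concentration not given here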
[3] = S. pombe growth modifiers, basal conditions – strain 972, OD600, 24 h, no modulator, primary screen (AID 1090);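 note: basal condition with compound alone and no growth modifier present; test concentration not given here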; conditions: S. pombe 972 growth, higher = more signal, called active from +8 up or from −8 down
[4] = budding yeast growth modifiers under rapamycin – strain BY4716, OD600, 96 h, primary screen (AID 1091); note: test concentration not given here; conditions: S. cerevisiae BY4716 + rapamycin, higher = more signal, called active from +8 up or from −8 down
[5] = target: Torsin-1A-interacting protein 2 (Homo sapiens) (UniProt Q8NFQ8); experiment: small molecules binding lysate-expressed LULL1 – cell lysate, human LULL1 lysate, 635/667 nm fluorescence, primary screen (AID 1092); conditions: small-molecule microarray, hLULL1 lysate binding, 635 nm fluorescence; higher = more signal;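 note: probe is lysate of COS7 cells overexpressing human LULL1; score merges per-feature 667 nm fluorescence with signal-to-noise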
[6] = optical density change of DRC41 E. coli – strain DRC41, OD650, 24 h, E. coli filamentation project, primary screen (AID 1093);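 note: MC1000 strain lacking acrAB efflux and sulA so SOS filamentation is blocked; test concentration not given here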; conditions: E. coli DRC41 growth, higher = more signal, called active from +8 up or from −8 down
[7] = probe aLefty2 binding to arrayed compounds – biochemical, biotinylated probe, 635/667 nm fluorescence, primary screen (AID 1094); conditions: small-molecule microarray, higher = more signal;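 note: score merges spot fluorescence near 667 nm with spot signal-to-noise ratio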
[8] = tested on: Noggin (protein binding on small-molecule microarray); experiment: small molecules binding Noggin protein – biochemical, 635/667 nm fluorescence, primary screen (AID 1095); conditions: 635 nm fluorescence, higher = more signal;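 note: score merges 667 nm feature fluorescence with signal to noise over triplicate slides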
[9] = target: Neurogenic locus notch homolog protein 3 (Homo sapiens) (UniProt Q9UM47); experiment: small molecules binding NOTCH3 protein – biochemical, 635/667 nm fluorescence, primary screen (AID 1096); conditions: small-molecule microarray, 635 nm fluorescence, higher = more signal
[10] = probe aEGFR binding to arrayed compounds – biochemical, biotinylated probe, 635/667 nm fluorescence, primary screen (AID 1097); conditions: small-molecule microarray, higher = more signal;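 note: probe is a biotinylated anti-EGFR antibody binding compounds printed on slides; score combines fluorescence near 667 nm and signal to noise of each spot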

Neurogenic locus notch homolog protein 3 (Homo sapiens), sequence (Q9UM47 whole entry, looked up): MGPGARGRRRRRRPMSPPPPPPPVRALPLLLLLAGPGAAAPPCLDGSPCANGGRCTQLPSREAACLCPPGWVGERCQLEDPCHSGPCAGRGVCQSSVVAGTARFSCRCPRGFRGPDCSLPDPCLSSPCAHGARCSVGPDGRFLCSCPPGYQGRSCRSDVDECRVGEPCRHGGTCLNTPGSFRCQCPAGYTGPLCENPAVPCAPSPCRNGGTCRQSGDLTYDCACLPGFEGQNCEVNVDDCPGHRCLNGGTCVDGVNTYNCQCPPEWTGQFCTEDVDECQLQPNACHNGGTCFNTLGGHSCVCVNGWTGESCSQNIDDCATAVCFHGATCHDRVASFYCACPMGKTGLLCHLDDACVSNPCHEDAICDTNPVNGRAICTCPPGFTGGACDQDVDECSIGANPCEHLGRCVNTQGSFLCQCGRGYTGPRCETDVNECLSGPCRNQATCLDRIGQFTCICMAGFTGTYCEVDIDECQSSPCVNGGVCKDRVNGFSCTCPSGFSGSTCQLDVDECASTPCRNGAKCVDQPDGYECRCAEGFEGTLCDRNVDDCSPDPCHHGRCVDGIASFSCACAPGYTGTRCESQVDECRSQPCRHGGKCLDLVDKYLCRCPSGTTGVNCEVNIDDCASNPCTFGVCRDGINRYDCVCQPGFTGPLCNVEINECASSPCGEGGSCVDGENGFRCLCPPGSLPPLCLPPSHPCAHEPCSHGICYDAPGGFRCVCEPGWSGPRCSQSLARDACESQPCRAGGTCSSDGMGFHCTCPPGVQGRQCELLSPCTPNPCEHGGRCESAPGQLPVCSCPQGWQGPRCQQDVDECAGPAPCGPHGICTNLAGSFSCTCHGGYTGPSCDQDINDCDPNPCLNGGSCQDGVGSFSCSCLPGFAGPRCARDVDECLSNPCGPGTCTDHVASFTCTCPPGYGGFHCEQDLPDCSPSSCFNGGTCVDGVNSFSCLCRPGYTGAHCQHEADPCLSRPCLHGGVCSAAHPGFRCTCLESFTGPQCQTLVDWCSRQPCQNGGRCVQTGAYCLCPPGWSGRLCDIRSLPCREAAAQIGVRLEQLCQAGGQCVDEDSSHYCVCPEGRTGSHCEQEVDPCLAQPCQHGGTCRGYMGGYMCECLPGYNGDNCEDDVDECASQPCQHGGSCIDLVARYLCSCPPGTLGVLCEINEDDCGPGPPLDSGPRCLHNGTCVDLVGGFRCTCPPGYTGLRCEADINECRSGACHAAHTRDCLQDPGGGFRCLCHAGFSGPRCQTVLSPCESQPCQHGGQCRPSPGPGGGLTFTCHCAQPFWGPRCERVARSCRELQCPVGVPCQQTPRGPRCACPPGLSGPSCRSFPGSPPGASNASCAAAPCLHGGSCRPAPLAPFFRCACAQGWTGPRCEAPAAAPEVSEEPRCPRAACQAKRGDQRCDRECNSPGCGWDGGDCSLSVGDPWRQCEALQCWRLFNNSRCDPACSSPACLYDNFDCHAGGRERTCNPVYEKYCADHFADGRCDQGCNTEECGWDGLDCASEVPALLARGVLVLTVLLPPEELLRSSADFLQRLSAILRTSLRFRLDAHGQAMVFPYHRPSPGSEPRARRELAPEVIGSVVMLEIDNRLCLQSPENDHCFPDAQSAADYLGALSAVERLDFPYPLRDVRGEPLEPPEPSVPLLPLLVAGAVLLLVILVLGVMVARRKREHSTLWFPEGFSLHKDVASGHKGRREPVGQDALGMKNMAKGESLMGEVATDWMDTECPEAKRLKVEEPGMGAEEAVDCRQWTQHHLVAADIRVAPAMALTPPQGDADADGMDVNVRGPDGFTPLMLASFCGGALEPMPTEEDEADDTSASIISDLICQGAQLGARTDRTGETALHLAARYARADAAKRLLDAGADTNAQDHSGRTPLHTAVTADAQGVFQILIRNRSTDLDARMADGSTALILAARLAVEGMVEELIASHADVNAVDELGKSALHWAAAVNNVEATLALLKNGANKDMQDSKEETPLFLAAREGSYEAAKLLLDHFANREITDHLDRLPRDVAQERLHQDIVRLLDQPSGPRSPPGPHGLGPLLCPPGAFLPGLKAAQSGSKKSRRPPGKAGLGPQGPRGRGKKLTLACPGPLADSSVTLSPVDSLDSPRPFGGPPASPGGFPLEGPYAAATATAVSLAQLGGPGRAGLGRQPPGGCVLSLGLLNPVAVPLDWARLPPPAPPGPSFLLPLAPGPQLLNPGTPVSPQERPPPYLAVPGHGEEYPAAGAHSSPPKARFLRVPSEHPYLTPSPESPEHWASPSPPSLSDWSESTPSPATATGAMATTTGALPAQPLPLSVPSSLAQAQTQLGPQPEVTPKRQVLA
Torsin-1A-interacting protein 2 (Homo sapiens), sequence (Q8NFQ8 whole entry, looked up): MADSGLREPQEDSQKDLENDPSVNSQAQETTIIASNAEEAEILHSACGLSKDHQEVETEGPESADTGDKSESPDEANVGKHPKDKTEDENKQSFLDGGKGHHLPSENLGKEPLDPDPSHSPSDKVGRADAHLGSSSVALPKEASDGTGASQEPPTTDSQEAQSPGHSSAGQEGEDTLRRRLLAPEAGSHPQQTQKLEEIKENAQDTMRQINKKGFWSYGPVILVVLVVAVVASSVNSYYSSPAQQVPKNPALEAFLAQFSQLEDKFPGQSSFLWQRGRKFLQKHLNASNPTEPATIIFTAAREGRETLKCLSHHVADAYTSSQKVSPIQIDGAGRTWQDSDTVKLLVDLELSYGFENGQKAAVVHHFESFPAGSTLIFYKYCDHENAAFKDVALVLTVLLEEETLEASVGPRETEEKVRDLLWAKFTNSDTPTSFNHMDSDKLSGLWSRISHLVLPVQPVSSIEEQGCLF

Structure (SMILES)	composite z-score [1]	z-score [2]	z-score [3]	z-score [4]	composite z-score [5]	z-score [6]	composite z-score [7]	composite z-score [8]	composite z-score [9]	composite z-score [10]
CC(C)c1ccc(NN2C(C(O)c3ccccc3)C=CC3C(=O)N(c4ccccc4)C(=O)C32)cc1 (stereo not given)	0.787	1.54 (inactive)	-0.0469 (inactive)	0.209 (inactive)	2.88	-0.213 (inactive)	0.142	-0.621	1.11	0.198
O=C(NCC(F)(F)F)[C@@H]1c2ccccc2C(=O)N(Cc2cc(C(F)(F)F)cc(C(F)(F)F)c2)[C@H]1c1ccc(CO)cc1	0.648	0.338 (inactive)	0.459 (inactive)	-0.359 (inactive)	1.04	0.955 (inactive)	-0.217	0.148	-0.122	-0.219
CC[C@H]1C2=C3C(CC[C@H]4C(OCc5ccc(F)cc5C(F)(F)F)OC[C@](C)([C@@H]34)N(C(=O)OC(C)(C)C)C2)C(COC(C)=O)C1COC(C)=O (stereo not given in full)	0.454	-0.284 (inactive)	0.387 (inactive)	1.46 (inactive)	2.89	-1.31 (inactive)	0.0909	0.539	1.13	0.0507
CCOC(=O)C[C@H]1[C@H](OC(=O)c2ccc(-c3ccccc3)cc2)[C@@H](NC(=O)C2CCCCC2)c2cc(OCCCO)ccc2N1C(=O)Cc1ccc(OC)cc1	0.405	-0.253 (inactive)	-0.0766 (inactive)	0.214 (inactive)	0.852	-0.884 (inactive)	-0.141	-0.141	0.375	-0.114
O=C/C=C/c1ccc(-c2ccccc2)cc1	-0.645	-25.4 (active)	-19.9 (active)	-5.08 (inactive)	-0.7	-0.168 (inactive)	-0.103	-0.339	-0.586	-0.15
COCCOC(=O)N1C(=O)[C@@]2(c3cc(C#CCC(C(=O)OC)C(=O)OC)ccc31)[C@H](c1ccc(O)cc1)N1[C@H](c3ccccc3)[C@H](c3ccccc3)OC(=O)[C@H]1[C@@H]2C(=O)N1CCc2cc(OC)c(OC)cc2C1	1.54	0.344 (inactive)	-1.01 (inactive)	0.157 (inactive)	2.56	0.794 (inactive)	-0.103	1.12	0.8	0.0353
COCCCNC(=O)[C@@]1(Cc2ccccc2I)c2ccccc2C(=O)N(Cc2ccccc2OC)[C@H]1c1ccc(CO)cc1	1.56	0.634 (inactive)	0.248 (inactive)	1.07 (inactive)	2.77	0.62 (inactive)	-0.142	-1.22	-0.625	-0.331
COCCOC(=O)N1C(=O)[C@@]2(c3cc(C#CCNC(N)=O)ccc31)[C@H](c1ccc(O)cc1)N1[C@H](c3ccccc3)[C@H](c3ccccc3)OC(=O)[C@H]1[C@@H]2C(=O)N1CCc2cc(OC)c(OC)cc2C1	1.29	1.05 (inactive)	0.123 (inactive)	1.84 (inactive)	1.47	-0.732 (inactive)	-0.0475	0.978	0.636	-0.0967
C=C(COC)C(=O)CC[C@H](OC(C)=O)c1ccc(CO)o1	-0.451	-1.16 (inactive)	-0.603 (inactive)	-1.46 (inactive)	2	1.5 (inactive)	-0.0963	1.31	0.651	-0.067
CCOC(=O)C[C@H]1[C@H](OC(=O)c2ccccc2-c2ccccc2)[C@@H](NC(=O)CC(C)C)c2cc(OCCCO)ccc2N1C(=O)c1ccccc1	0.768	-0.959 (inactive)	-0.613 (inactive)	-1.52 (inactive)	0.583	0.482 (inactive)	-0.0859	1.3	1.09	-0.159
C[C@@]1([C@@H](NS(=O)(=O)c2cccc3cccnc23)c2ccc(-c3ccccc3)cc2)C[C@H]1C1CCCCC1	0.79	0.523 (inactive)	0.381 (inactive)	1.41 (inactive)	2.47	-1.89 (inactive)	0.134	-0.0642	0.818	-0.0316
C=C(CC1([C@@H](NP(=O)(c2ccccc2)c2ccccc2)[C@H]2C[C@@H]2CCCC)CC1)c1cccc(OC)c1	-0.155	0.557 (inactive)	0.832 (inactive)	1.82 (inactive)	1.66	-0.768 (inactive)	0.179	-0.239	0.36	-0.0563
COc1ccc([Si](C)(C)[C@H]2[C@H](CC(=O)N3CCC[C@H]3CO)O[C@@]3(C(=O)N(C)c4ccccc43)[C@@H]2C)cc1	0.969	-0.42 (inactive)	-0.134 (inactive)	-0.401 (inactive)	0.757	-0.735 (inactive)	-0.0258	1.85	0.207	-0.151
COC(=O)[C@@]1(Cc2ccc(F)cc2)[C@H]2c3cc(C(=O)N4CCCC4)n(Cc4ccc(C(F)(F)F)nc4)c3C[C@H]2CN1C(=O)c1ccccc1	0.428	-0.368 (inactive)	1.17 (inactive)	3.82 (inactive)	2.29	-0.293 (inactive)	0.67	0.373	1.03	0.188
